PubChem BioAssay
Active and inactive are the calls of the source.

Tests used:
[1] = optical density shifts of acrAB sulA E. coli – strain DRC41, OD650, 48 h, E. coli filamentation inducer project, primary screen (AID 1152); details: higher = more signal, called active from +8 up or from −8 down;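 note: E. coli MC1000 strain DRC41 lacking acrAB efflux pump and sulA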
[2] = probe aLefty1 binding on compound microarray – biochemical, small-molecule microarray, 635/667 nm fluorescence, primary screen (AID 1153); details: higher = more signal;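 note: score merges spot fluorescence with signal-to-noise ratio from the scanned slide images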
[3] = plasmodial surface anion channel blockers, osmotic lysis – cell-based, P. falciparum Indochina, OD700, 1 h, primary screen (AID 1154); details: P. falciparum Indochina infected RBC osmotic lysis, higher = more signal, called active from +8 up or from −8 down
[4] = plasmodial surface anion channel blockers, osmotic lysis – cell-based, P. falciparum Indochina, OD700, 2 h, primary screen (AID 1155);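 note: lysis reports solute entry through the parasite surface anion channel PSAC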; details: P. falciparum Indochina infected erythrocytes, higher = more signal, called active from +8 up or from −8 down
[5] = changes in parasitized red cell lysis, either direction – P. falciparum Indochina, OD700, 3 h, PSAC antagonist project, primary screen (AID 1156); details: P. falciparum-infected erythrocytes, osmotic lysis, higher = more signal, called active from +8 up or from −8 down
[6] = plasmodial surface anion channel blockers, osmotic lysis – cell-based, P. falciparum Indochina, OD700, 18 h, primary screen (AID 1157); details: P. falciparum Indochina infected erythrocytes, osmotic lysis OD700, 18 h; higher = more signal, called active from +8 up or from −8 down
[7] = S6 kinase pathway phospho-S6 level changes – cell-based, A549, cytoblot, luminescence, serum-stimulated, primary screen (AID 1158); details: 5 h, higher = more signal;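 note: serum-stimulated A549 lung adenocarcinoma cells; signal is phosphorylated S6 detected by cytoblot immunostaining with HRP secondary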
[8] = target: NADPH oxidase 2 (Homo sapiens) (UniProt P04839); experiment: compounds shifting NOX2 Amplex Red fluorescence – cell-based, HEK293-NOX2, PMA-stimulated, NOX inhibitor project, primary screen (AID 1159); details: 45 min, higher = more signal, called active from +8 up or from −8 down; note: test concentration not given here
Chain of NADPH oxidase 2 (Homo sapiens) (P04839 whole entry, looked up): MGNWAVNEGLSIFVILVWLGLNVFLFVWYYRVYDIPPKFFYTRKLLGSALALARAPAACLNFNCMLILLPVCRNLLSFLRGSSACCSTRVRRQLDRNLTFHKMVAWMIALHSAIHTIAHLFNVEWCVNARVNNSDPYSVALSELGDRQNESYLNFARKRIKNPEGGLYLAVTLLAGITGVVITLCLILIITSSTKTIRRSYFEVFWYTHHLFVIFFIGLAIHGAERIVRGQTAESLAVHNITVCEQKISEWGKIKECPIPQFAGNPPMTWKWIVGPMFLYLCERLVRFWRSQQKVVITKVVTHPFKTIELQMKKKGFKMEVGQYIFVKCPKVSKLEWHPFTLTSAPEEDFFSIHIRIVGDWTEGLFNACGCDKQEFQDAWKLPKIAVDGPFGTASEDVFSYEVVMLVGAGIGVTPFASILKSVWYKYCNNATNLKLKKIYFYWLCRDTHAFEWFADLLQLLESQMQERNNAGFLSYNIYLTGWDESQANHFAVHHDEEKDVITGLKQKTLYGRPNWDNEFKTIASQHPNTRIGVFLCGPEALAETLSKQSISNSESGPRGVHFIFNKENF

[9] = target: NADPH oxidase 4 (Homo sapiens) (UniProt Q9NPH5); experiment: compounds shifting NOX4 Amplex Red fluorescence – cell-based, HEK293-NOX4, tetracycline-induced, NOX inhibitor project, primary screen (AID 1160); details: HEK293-NOX4, Amplex Red H2O2 fluorescence, 45 min; higher = more signal, called active from +8 up or from −8 down
Chain of NADPH oxidase 4 (Homo sapiens) (Q9NPH5 whole entry, looked up): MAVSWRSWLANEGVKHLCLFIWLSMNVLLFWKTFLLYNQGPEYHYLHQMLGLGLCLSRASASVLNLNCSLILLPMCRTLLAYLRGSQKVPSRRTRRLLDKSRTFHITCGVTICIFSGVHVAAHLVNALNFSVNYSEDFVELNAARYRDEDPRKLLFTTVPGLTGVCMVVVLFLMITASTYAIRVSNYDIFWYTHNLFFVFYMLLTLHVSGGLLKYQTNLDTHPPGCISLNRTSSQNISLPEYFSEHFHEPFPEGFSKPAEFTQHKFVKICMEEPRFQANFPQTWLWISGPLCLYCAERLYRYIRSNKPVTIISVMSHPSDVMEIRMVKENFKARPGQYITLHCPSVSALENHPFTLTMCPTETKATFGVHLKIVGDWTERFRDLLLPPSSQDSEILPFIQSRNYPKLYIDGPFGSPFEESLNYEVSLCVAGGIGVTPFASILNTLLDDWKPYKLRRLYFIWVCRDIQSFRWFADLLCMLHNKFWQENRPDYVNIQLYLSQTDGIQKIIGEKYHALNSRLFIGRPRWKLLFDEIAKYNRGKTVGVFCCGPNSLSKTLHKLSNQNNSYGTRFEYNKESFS

[10] = target: NADPH oxidase 5 (Homo sapiens) (UniProt Q96PH1); experiment: compounds shifting NOX5 Amplex Red fluorescence – cell-based, HEK293-NOX5, NOX inhibitor project, primary screen (AID 1161); details: HEK293-NOX5, ionomycin, 45 min, higher = more signal
Chain of NADPH oxidase 5 (Homo sapiens) (Q96PH1 whole entry, looked up): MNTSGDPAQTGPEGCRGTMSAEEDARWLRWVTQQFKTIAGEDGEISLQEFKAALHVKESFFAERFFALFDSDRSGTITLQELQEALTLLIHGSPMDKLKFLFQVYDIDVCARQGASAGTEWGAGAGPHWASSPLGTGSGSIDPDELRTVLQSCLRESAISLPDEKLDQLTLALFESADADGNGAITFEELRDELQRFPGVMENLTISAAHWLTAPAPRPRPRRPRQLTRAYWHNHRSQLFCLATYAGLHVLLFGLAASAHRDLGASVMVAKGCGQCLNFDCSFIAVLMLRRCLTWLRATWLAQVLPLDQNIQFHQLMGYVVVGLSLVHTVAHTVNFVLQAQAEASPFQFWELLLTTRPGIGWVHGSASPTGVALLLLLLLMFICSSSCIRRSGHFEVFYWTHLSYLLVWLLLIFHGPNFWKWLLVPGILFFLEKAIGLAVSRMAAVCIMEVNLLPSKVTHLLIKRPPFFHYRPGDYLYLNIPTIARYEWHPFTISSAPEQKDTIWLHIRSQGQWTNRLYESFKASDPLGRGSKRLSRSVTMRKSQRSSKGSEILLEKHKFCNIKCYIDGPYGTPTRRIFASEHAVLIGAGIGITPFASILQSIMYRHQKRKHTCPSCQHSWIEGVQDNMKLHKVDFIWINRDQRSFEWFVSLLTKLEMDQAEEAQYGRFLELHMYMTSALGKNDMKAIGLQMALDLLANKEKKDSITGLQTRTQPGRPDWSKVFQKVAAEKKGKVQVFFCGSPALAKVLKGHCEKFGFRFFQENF

[11] = compound effects on lung adenocarcinoma cell viability – A549, calcein-AM fluorescence, 48 h, basal, profiling panel (AID 1162); details: higher = more signal; note: test concentration not given here
[12] = compound effects on differentiated 3T3-L1 adipocyte viability – cell-based, 3T3-L1 adipocytes, calcein-AM fluorescence, 48 h, basal, profiling panel (AID 1163); details: 3T3-L1 adipocytes viability, higher = more signal; note: test concentration not given here
[13] = compound effects on hepatocellular carcinoma cell viability – HepG2, calcein-AM fluorescence, 48 h, basal, profiling panel (AID 1164); details: higher = more signal; note: test concentration not given here
[14] = compound effects on multiple myeloma cell viability – MM1S, calcein-AM fluorescence, 48 h, basal, profiling panel (AID 1165); details: higher = more signal;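 note: viability of MM1S multiple myeloma cells under basal unstimulated conditions; test concentration not given here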
[15] = calcein-AM signal in unstimulated myeloma cells – cell-based, calcein-AM fluorescence, 48 h, PK04 Diversity Set, profiling panel (AID 1166); details: RPMI8226 myeloma viability, higher = more signal;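 note: cells grown under basal conditions without added stimulus; test concentration not given here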
[16] = JC-1 mitochondrial signal, unstimulated HepG2 cells – cell-based, JC-1 fluorescence, 24 h, 100 nL compound, profiling panel (AID 1167); details: HepG2 mitochondrial potential, higher = more signal; note: test concentration not given here
[17] = JC-1 mitochondrial signal, unstimulated adipocytes – cell-based, JC-1 fluorescence, 3T3-L1 adipocytes, 24 h, 100 nL compound, profiling panel (AID 1168); details: JC-1 mitochondrial fluorescence, higher = more signal, called active from +8 up or from −8 down; note: test concentration not given here
[18] = JC-1 mitochondrial signal, unstimulated myeloma cells – cell-based, JC-1 fluorescence, RPMI8226, 24 h, 100 nL compound, profiling panel (AID 1169); details: JC-1 mitochondrial potential fluorescence, higher = more signal; note: test concentration not given here
[19] = JC-1 mitochondrial signal, unstimulated MM1S myeloma – cell-based, JC-1 fluorescence, 24 h, 100 nL compound, profiling panel (AID 1170); details: MM1S mitochondrial potential, higher = more signal; note: test concentration not given here
[20] = resazurin metabolic signal in A549 cells – cell-based, resazurin fluorescence, 24 h, PK04 Diversity Set, profiling panel (AID 1171); details: A549 viability, higher = more signal, called active from +8 up or from −8 down; note: test concentration not given here

SMILES	z-score [1]	composite z-score [2]	z-score [3]	z-score [4]	z-score [5]	z-score [6]	z-score [7]	z-score [8]	z-score [9]	z-score [10]	z-score [11]	z-score [12]	z-score [13]	z-score [14]	z-score [15]	z-score [16]	z-score [17]	z-score [18]	z-score [19]	z-score [20]
CO[C@H]1O[C@H](CO)[C@@H](OC(=O)Nc2ccc(Oc3ccccc3)cc2)[C@H](OC(=O)Nc2ccccc2-c2ccccc2)[C@@H]1OC(=O)Nc1ccccc1-c1ccccc1	0.963 (inactive)	0.361	0.484 (inactive)	1.04 (inactive)	0.228 (inactive)	0.766 (inactive)	0.322	2.06 (inactive)	0.707 (inactive)	0.356	-0.0685	0.0358	-0.61	-0.443	-0.612	0.319	2.46 (inactive)	-1.13	0.267	-0.41 (inactive)
C=C[C@H](COC(C)=O)NS(=O)(=O)c1ccc(Br)cc1	0.348 (inactive)	0.0056	0.174 (inactive)	-0.191 (inactive)	-0.3 (inactive)	0.252 (inactive)	0.16	1.96 (inactive)	-0.0653 (inactive)	0.0573	0.0955	-0.569	1.05	0.661	0.402	0.549	0.0685 (inactive)	-0.616	0.651	-0.201 (inactive)
CC(C)(C)OC(=O)CC[C@]1(C(=O)NCCN2CCOCC2)N=C(c2ccc(OCCCO)cc2)O[C@H]1c1ccccc1	0.167 (inactive)	0.119	12.5 (active)	1.5 (inactive)	0.531 (inactive)	0.47 (inactive)	-0.501	0.618 (inactive)	1.54 (inactive)	1.42	1.01	-1.82	0.549	0.251	-0.51	-0.342	0.134 (inactive)	-0.69	-0.158	0.0762 (inactive)
CCOC(=O)C1=CC[C@@H](c2ccccc2C(F)(F)F)N(S(=O)(=O)c2ccc(C)cc2)C1	-0.007 (inactive)	0.743	0.565 (inactive)	-0.555 (inactive)	-0.892 (inactive)	-1.92 (inactive)	0.39	0.17 (inactive)	-0.742 (inactive)	-0.836	-0.82	0.605	1.31	-0.925	-1.28	2.51	0.0742 (inactive)	-0.226	-0.435	-1.27 (inactive)
CN(C)CCCNC(=O)[C@@H]1c2ccccc2C(=O)N(Cc2ccc(OC(F)(F)F)cc2)[C@H]1c1ccc(CO)cc1	0.532 (inactive)	0.197	2.04 (inactive)	0.81 (inactive)	3 (inactive)	0.891 (inactive)	0.0342	0.799 (inactive)	0.237 (inactive)	1.44	1.71	1.91	-0.0979	0.584	-2.39	3.72	-0.463 (inactive)	-0.114	-1.13	0.989 (inactive)
C=C(CCCC)/C(=C/C[C@@H](OC(=O)c1ccncc1)c1cccc(OCCO)c1)c1cnc2ccccc2c1	0.0513 (inactive)	0.284	19.1 (active)	3.53 (inactive)	0.902 (inactive)	1.12 (inactive)	0.462	-1.21 (inactive)	-0.36 (inactive)	-0.509	-0.021	1.14	-0.681	-2.65	-1.5	1.99	-0.891 (inactive)	-0.497	0.117	0.586 (inactive)
COCCOC(=O)N1C(=O)[C@@]2(c3ccccc31)[C@H](c1ccc(OCCO)cc1)N1[C@H](c3ccccc3)[C@H](c3ccccc3)OC(=O)[C@H]1[C@@H]2C(=O)Nc1nc2ccccc2s1	0.269 (inactive)	0.071	4.55 (inactive)	2.02 (inactive)	-0.214 (inactive)	1.74 (inactive)	-0.381	1.13 (inactive)	1.17 (inactive)	1.28	-1.38	0.73	-1.18	-1.15	-1.57	-3.4	0.576 (inactive)	-1.09	-1.36	0.294 (inactive)
[N-]=[N+]=NCc1ccccc1C[C@@]1(C(=O)N2CCCCC2)N=C(c2ccc(OCCCO)cc2)O[C@@H]1c1ccccc1N=[N+]=[N-]	0.842 (inactive)	-0.126	31.2 (active)	30.4 (active)	2.6 (inactive)	3.27 (inactive)	-0.0417	1.2 (inactive)	-0.0332 (inactive)	-1.27	-0.0222	1.03	0.471	-3.11	-3.21	0.821	0.636 (inactive)	-1.25	-1.14	0.0861 (inactive)
O=C1c2ccccc2[C@@]2(Cc3ccccc3N(C3CC3)C2=O)[C@H](c2ccc(CO)cc2)N1C1CCCCC1	-0.301 (inactive)	-0.0066	0.667 (inactive)	-0.0557 (inactive)	0.181 (inactive)	0.181 (inactive)	-0.0814	0.112 (inactive)	-1.7 (inactive)	-1.45	-0.506	-0.621	-0.578	-0.258	-2.4	-0.266	-0.971 (inactive)	0.818	0.144	-0.179 (inactive)
CCOc1cc(C(O)C2C=CC3C(=O)N(C)C(=O)C3N2N2CCCCC2)ccc1O (stereo not given)	-0.794 (inactive)	0.267	1.5 (inactive)	1.66 (inactive)	0.0675 (inactive)	1.12 (inactive)	-0.599	-1.96 (inactive)	-3.83 (inactive)	-3.11	0.256	-0.413	-0.07	-0.224	0.294	-0.788	-0.0873 (inactive)	-0.109	0.0215	-0.296 (inactive)
C=C(CCCC)C(=O)CC[C@@H](OC(=O)c1cccnc1)c1ccccc1OCCO	0.225 (inactive)	-0.101	22.3 (active)	5.38 (inactive)	0.88 (inactive)	0.871 (inactive)	0.315	-1.73 (inactive)	-0.158 (inactive)	-1.44	-0.528	0.101	-0.14	-3.21	-2.92	0.0547	0.361 (inactive)	-0.754	-1.33	0.335 (inactive)
COc1ccc([Si](C)(C)[C@@H]2[C@@H](CCO)O[C@]3(C(=O)N(Cc4cccc(N5C(=O)c6ccccc6Oc6ccccc65)c4)c4ccccc43)[C@H]2C)cc1	0.705 (inactive)	0.0355	2.72 (inactive)	3.13 (inactive)	0.207 (inactive)	1.77 (inactive)	0.243	0.423 (inactive)	0.543 (inactive)	1.98	-0.799	-0.472	-3.38	-1.89	-4.32	-0.192	0.614 (inactive)	-0.954	-1.82	-1.82 (inactive)
CCOC(=O)C1=C[C@@H](c2ccccc2)N(S(=O)(=O)c2ccc(C)cc2)[C@H]1c1cccc(Cl)c1	-1.29 (inactive)	0.409	1.57 (inactive)	1.24 (inactive)	-0.276 (inactive)	0.805 (inactive)	-0.645	0.14 (inactive)	-0.143 (inactive)	0.0576	-1.17	0.452	-1.71	-1.33	-1.48	2.04	-0.591 (inactive)	0.754	0.648	0.776 (inactive)
CN1C(=O)C2C=CC(C(O)c3c(F)cccc3Cl)N(Nc3ccccc3)C2C1=O (stereo not given)	-1.32 (inactive)	0.277	0.32 (inactive)	0.733 (inactive)	-0.108 (inactive)	1.12 (inactive)	-0.809	-2.08 (inactive)	-4.96 (inactive)	-2.51	-0.635	-0.924	-1.18	0.161	-1.42	-1.4	-0.144 (inactive)	-0.725	0.302	-0.31 (inactive)
COc1cc2c(cc1OC)CN(C(=O)[C@H]1[C@@H]3C(=O)O[C@@H](c4ccccc4)[C@@H](c4ccccc4)N3[C@@H](c3ccc(OCCO)cc3)[C@]13C(=O)Nc1ccc(C#CCCO)cc13)CC2	0.0836 (inactive)	0.433	2.66 (inactive)	1.8 (inactive)	0.796 (inactive)	0.802 (inactive)	0.142	1.46 (inactive)	0.798 (inactive)	1.66	0.269	-0.16	-0.142	-0.0509	0.77	-1.21	0.764 (inactive)	-0.453	-1.07	0.604 (inactive)
COc1ccc(C#Cc2ccc3c(c2)[C@]2(C(=O)N3)[C@H](C(=O)N3CCc4cc(OC)c(OC)cc4C3)[C@H]3C(=O)O[C@H](c4ccccc4)[C@H](c4ccccc4)N3[C@@H]2c2ccc(O)cc2)cc1	-0.658 (inactive)	0.0839	0.488 (inactive)	0.216 (inactive)	-0.103 (inactive)	0.296 (inactive)	-0.203	1.32 (inactive)	0.574 (inactive)	-0.523	-0.522	-0.163	0.615	-0.229	-0.293	-1.43	1.72 (inactive)	-0.356	-1.09	-0.297 (inactive)
Cc1ccc(S[C@]2(C(=O)NCC(C)C)CC(=O)N(Cc3ccccc3Cl)[C@@H]2c2ccc(CO)cc2I)cc1	-0.455 (inactive)	0.258	3.05 (inactive)	0.592 (inactive)	1.24 (inactive)	0.254 (inactive)	0.464	2.55 (inactive)	-0.402 (inactive)	1.52	-0.0583	-0.201	-0.752	-1.94	-1.67	-0.0983	-0.559 (inactive)	-0.788	-1.75	0.622 (inactive)
CN(C)C(=O)[C@@]1(Cc2ccccc2N=[N+]=[N-])COC(c2ccc(OCCCO)cc2)=N1	1.92 (inactive)	-0.781	26.3 (active)	6.99 (inactive)	3.43 (inactive)	1.23 (inactive)	0.685	-1.99 (inactive)	-0.103 (inactive)	-1.82	1.69	-0.541	1.32	-0.257	0.192	1.4	0.0922 (inactive)	-0.934	-1.23	0.325 (inactive)
